# Cycloheximide cs: counter-screen hit for Shiga toxin inhibitors, cycloheximide | cell reporter, cycloheximide protein synthesis inhibition counterscreen | max response, % | actives 12% (n = 300,000) | AID 2314; in the data active = max response mostly above about 13%, no sharp cut-off; inactive = mostly below about 14%; also: read at 38.3 µM for the half of the compounds with a filed dose; 0% is about no effect
# SARS PLP yeast: blocks SARS-CoV papain-like protease in a yeast assay | Potency, µM (titrated, usually from 32.9 µM), for inactives: at the top dose activity, positive = growth rescue, usual class: activators | actives 0.19% (n = 330,000) | S. cerevisiae expressing SARS-CoV PLpro, growth rescue; calls by dose curve; also: potency is read from the fitted curve at half-maximal effect; 0% is about no effect; nearly all actives have a fitted effect of over 55% in size
# LmPK inhibitor: LmPK (Leishmania mexicana) enzyme inhibition; AID 1721; actives 0.37% (n = 290,000); purified LmPK, Kinase-Glo ATP luminescence, 1 h; Potency, µM (doses to about 57.5 µM), without a hit: at the top dose activity change, negative = inhibition, actives largely listed as inhibitors; also: potency is read from the fitted curve at half-maximal effect; % is scaled to controls: 0 for no effect and ±100 for the full control effect
# Target sequence (Q27686 whole entry, looked up): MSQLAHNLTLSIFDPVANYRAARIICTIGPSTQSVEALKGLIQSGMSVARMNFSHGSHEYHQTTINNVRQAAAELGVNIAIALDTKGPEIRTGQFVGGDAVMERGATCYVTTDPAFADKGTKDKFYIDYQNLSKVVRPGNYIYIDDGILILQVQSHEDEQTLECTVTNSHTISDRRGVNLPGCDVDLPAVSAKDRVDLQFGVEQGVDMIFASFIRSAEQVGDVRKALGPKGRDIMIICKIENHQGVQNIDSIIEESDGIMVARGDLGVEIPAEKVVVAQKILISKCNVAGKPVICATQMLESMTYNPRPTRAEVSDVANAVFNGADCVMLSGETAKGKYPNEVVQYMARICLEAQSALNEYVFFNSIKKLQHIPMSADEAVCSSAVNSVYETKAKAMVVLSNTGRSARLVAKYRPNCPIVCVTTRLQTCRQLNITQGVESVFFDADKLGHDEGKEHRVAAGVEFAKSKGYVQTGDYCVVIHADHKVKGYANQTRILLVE
#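 qHTS format; LmPK 0.1 nM; substrates PEP 0.5 mM and ADP 0.1 mM. One-hour room-temperature incubation, then coupled luciferase luminescence; 0.5 nM enzyme wells mark activation.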
# NS1 function inh: blocks influenza NS1 protein function; Potency, µM (series often up to 46.1 µM), inactives show top-dose activity, positive = more growth; actives 0.4% (n = 270,000); AID 2326; calls by dose curve; also: potency is read from the fitted curve at half-maximal effect; actives are rising curves; nearly all actives have a fitted effect of over 50% in size
#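 OD600 was taken as the measure of yeast growth restored by compound in an NS1-expressing S. cerevisiae strain. Cells had been washed out of glucose medium and diluted 1:100 into galactose -URA medium, pH 6.0.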
# TbPYK inhibitor: inhibitors of Trypanosoma brucei pyruvate kinase; TbPYK enzyme, Kinase-Glo Plus ATP luminescence, 45 min; actives 0.12% (n = 410,000); Potency, µM (series often up to 76.8 µM), for inactives: at the highest dose activity, negative = inhibition, actives largely listed as inhibitors; also: potency is read from the fitted curve at half-maximal effect; % is scaled to controls: 0 for no effect and ±100 for the full control effect; nearly all actives have a fitted effect of over 50% in size
#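 In this concentration-response screen, enzyme-free wells defined baseline while DMSO plates tracked drift. Each reaction combined TbPYK, substrate, compound and 130 uM ADP for 45 min at room temperature. Kinase-Glo Plus luminescence gave the signal.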
# Shiga toxin inh: Shiga toxin inhibition; AID 2315; Vero cells, Shiga toxin protein synthesis inhibition reporter; inhibition, % at 38.7 µM; actives 9.2% (n = 290,000); in the data active = inhibition mostly above about 28%, no sharp cut-off; inactive = mostly below about 43%; also: 0% is about no effect
# Active calls of the source: *; ? = inconclusive; . = not tested or not shown; [ ] = another dose, or the depositor's remark. The entries come from a sample that favours hits as a whole. Unless noted, calls follow the shape of the dose curve; as a rule, active = well fitted curve in the direction sought with a large enough effect; inconclusive = small, poorly fitted or top-dose-only effect, or another doubt; inactive = no such curve, though single readings can be large; an effect the other way counts as inactive or inconclusive.
SMILES,Cycloheximide cs,SARS PLP yeast,LmPK inhibitor,NS1 function inh,TbPYK inhibitor,Shiga toxin inh
CC1(C(=O)Nc2ccc3c(c2)OCO3)CCN1C(=O)c1ccco1 (centres undefined),.,.,.,.,3%,.
CCCCN1CN(S(=O)(=O)c2cccs2)c2nc3ccccc3nc21,8,4%,3%,-13%,.,12
CC(C)c1nnc(NC(=O)CCC(=O)N2CCN(c3ccccn3)CC2)s1,1,0%,-2%,1µM*,-2%,22
CCN1CCN(c2ccc(NC(=O)Cc3ccccc3)cc2)CC1,15*,6%,-9%,3%,0%,67*
CC(C)(Cl)[N+](=O)[O-],.,-15%,.,.,-5%,.
Cc1nnc2c(N3CCN(c4ccccc4F)CC3)nc3ccc(C(=O)c4ccccc4)cc3n12,.,.,.,.,2%[15.4 µM],.
CC(C)CNC(=S)Nc1ccc(Oc2ccccc2)cc1,21*,-80%,2%,-41%,-14%,23
CCCc1ccc(OCC(=O)Nc2sc3c(c2C(=O)OCC)CCC(C(C)(C)C)C3)cc1 (centres undefined),.,.,.,.,-7%,.
Cc1ccc(C)c(OCC(=O)NC2CCCCCC2)c1,27*,5%,-7%,-30%,-2%,11
Cc1ccc[n+](CC(=O)Nc2c(Cl)cc(Cl)cc2Cl)c1,25*,-1%,6%,1%,-2%,76*
COc1cc(OC)cc(-c2noc([C@@H]3O[C@H](CO)[C@H](O)[C@H](O)[C@H]3O)n2)c1,.,.,.,.,-4%,.
COc1cccc(C(=O)N/N=C/C(Br)=C/c2ccccc2)c1,52*,-89%,-1%,1%,15%,114*
COc1ccc(CCc2nnc(CCC(=O)NCCc3ncccc3C)o2)cc1,21*,1%,-5%,3%,5%,25
Cc1ccc(-n2cc(CN3CCN(C(=O)c4ncn[nH]4)CC3)c(-c3ccc(F)cc3)n2)cc1,17*,0%,-5%,1%,-1%,40
CN(C(=O)c1ccoc1)c1ccc2ccccc2c1,-3,5%,-9%,-14%,-9%,-10
Cc1ccc(C)c(NC(=O)CSc2ncc3c(n2)-c2ccccc2N(Cc2ccccc2C)S3(=O)=O)c1,.,.,.,.,-6%,.
COCCCNC(=O)c1ccc2c3c(onc13)-c1ccccc1C2=O,35*,-8%,-6%,0%,4%,69*
Cn1c2ccccc2c2cnn(CC(=O)NCCCN3CCCCC3)c(=O)c21,.,.,.,.,-4%,.
Cc1[nH]nc2c1C(c1ccc(O)cc1)C1=C(CC(C)(C)CC1=O)N2 (centres undefined),-2,-2%,13%,2%,2%,9
Cc1ccc(C(=O)OCC(=O)N2CCOCC2)cc1,27*,0%,2%,-16%,-9%,50*
OCc1nc2ccc(Cl)cc2[nH]1,-2,0%,0%,1%,-4%,-5
Cc1cc(NCc2ccccc2)n2ncc(-c3ccccc3)c2n1,67*,-7%,-7%,-9%,3%,93*
O=C(Nc1ccccc1)c1nnn(Cc2ccccc2)c1NC(=O)C(F)(F)F,45*,-20%,19%,-9%,4%,79*
COc1ccc(CNC(=O)C2CC(c3ccccc3C(F)(F)F)=NO2)cc1 (centres undefined),1,-3%,1%,-4%,-1%,-4
COc1ccc(-n2c(C)cc(C(=O)CN3CCC(C)CC3)c2C)cc1,37*,3%,-4%,.,10%,63
SMILES,Cycloheximide cs,SARS PLP yeast,LmPK inhibitor,NS1 function inh,TbPYK inhibitor,Shiga toxin inh
COc1cccc(-c2c(NC(=O)c3ccco3)oc3ccc(Cl)cc3c2=O)c1,-4,-10%,5%,9%,2%,4
Cc1ccc(OCCn2cnc3cc([N+](=O)[O-])ccc3c2=O)cc1,-1,-1%,6%,.,1%,-5
COc1ccc(NC(=O)Nc2nnc(-c3ccco3)s2)cc1,34*,1%,7%,-1%,1%,59*
Cc1ccc(CNC(=O)c2cc3c(=O)n(Cc4ccco4)ccc3nc2C)cc1,.,.,.,.,-3%,.
CC1CCCCC1NC(=O)NC(=O)COC(=O)c1nccnc1N (centres undefined),.,-7%,.,.,1%,.
O=c1c2c(nc3n1CCCCC3)sc1c(O)c(Br)ccc12,16*,-10%,?,-49%,?,40
Clc1ccc(-c2nnn(Cc3nc4ccccc4s3)n2)cc1,25*,-3%,-1%,-64%,2%,96*
CCN1CCN(c2cc(C)c3cc(NC(=O)c4cc(Br)ccc4Cl)ccc3n2)CC1,.,.,.,.,2%,.
CCOC(=O)[C@@H](O)Cc1cnc2ccccc2n1,.,.,.,0%,.,.
CCCC(=O)c1ccc(N2CCC(C)CC2)c(F)c1,43*,-14%,2%,-4%,-33%,60*
COC(=O)c1ccc(-c2ccc(Cl)cc2)nc1C,95*,-7%,-14%,-23%,-4%,37*
Cc1ccc(S(=O)(=O)CCC(=O)OCc2nnc(-c3ccccc3)o2)cc1,.,-1%,.,.,12%,.
CC(C)(C)c1cnnn1-c1ccc(NC(=O)c2ccc3c(c2)OCO3)cc1,13*,-4%,-1%,-68%,0%,28*
Cc1cc(=O)oc2cc(OCC3CC(c4ccc(Cl)cc4)=NO3)ccc12 (centres undefined),8,4%,3%,19%,-11%,14
CC(=O)c1csc(-c2ccccc2)n1,16*,-1%,-6%,2%,0%,41*
Cn1nc(CSc2ccccc2)c(C=O)c1Cl,41*,-9%,-14%,.,-3%,56
Fc1ccc(NC(=S)Nc2nccs2)cc1,50*,-8%,-7%,.,-4%,75*
Cc1cccc(CSc2cccc3cccnc23)c1,60*,-27%,-6%,-125%,-22%,152*
O=C(Nc1ccccc1)c1ccncc1,-3,.,-4%,-3%,-5%,-1
Cc1ccc(N2CC(NC(=O)/C=C\c3ccc4c(c3)OCO4)CC2=O)cc1C (centres undefined),.,.,.,.,-3%,.
Cc1cccc(NC(=S)N2CCn3cccc3C2c2cccnc2)c1 (centres undefined),1,19%,5%,5%,-6%,-5
CC(C)Sc1nc(SCC(=O)O)c2c3c(sc2n1)COC(C)(C)C3,43*,0%,-1%,?,4%,54*

# Bioassay records (PubChem)
